Results from PubChem BioAssay (NCATS).
Results filed as inconclusive are left out. Entries that show only a call come without a potency. Unmarked numbers belong to inactive results. Activity calls are given as the source filed them. Calls come from the whole dose curve; as a rule, active = well fitted cell-killing curve with a large enough effect; inconclusive = small, poorly fitted or top-dose-only effect, or effect the other way; inactive = flat fitted curve, though single readings scatter.

What was measured:
Assay in all cases: Primary qHTS to identify gynecologic anti-cancer compounds using libraries of approved drugs and bioactive compounds (AID 1345084); note: nearly all actives have a fitted effect of over 55% in size
Settings in all cases: Gynecologic cancer cell panel viability, ATPlite luminescence, 48 h; series mostly up to 57.5 µM
[1] = test system: SKOV3
In short: (§1)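 Luminescence from the ATPlite ATP-monitoring reagent indicates viable cell number; lower signal means cytotoxicity. Cells received compound 16 h after seeding and were exposed for 48 h across five concentrations.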

[2] = test system: Tov-21-G
In short: as §1

[3] = test system: Tov112D
In short: as §1
Potency is the fitted concentration of half-maximal effect.

## CCC(C)C1NC(=O)C(Cc2ccccc2)NC(=O)C(CCCCCC(=O)C(O)CO)NC(=O)C2CCCCN2C1=O (stereo unspecified)
[1]
  Potency: inactive
[2]
  Potency: inactive
[3]
  Potency: inactive

## CCCCC1CCN(CCCN2C(=O)CCc3ccccc32)CC1
[1]
  Potency: inactive
[2]
  Potency: inactive
[3]
  Potency: inactive

## COc1ccccc1-c1ccc(-c2cn(C(=O)N3CCCCC3Cc3ccccc3)nn2)cc1 (stereo unspecified)
[1]
  Potency: inactive
[2]
  Potency: inactive
[3]
  Potency: inactive

## COc1ccc(NC(=O)c2ccc(-c3ccc(-c4nnc(C)o4)cc3C)cc2)cc1N1CCN(C)CC1
[1]
  Potency: inactive
[2]
  Potency: inactive
[3]
  Potency: inactive

## Cc1ccc(-c2cn3c4c(sc3n2)CCCC4)cc1
[1]
  Potency: 15.8 µM (active)
[2]
  Potency: 12.6 µM (active)
[3]
  Potency: 12.6 µM (active)

## Cc1c(C(=O)Nc2ccc(N3CCC(N4CCOCC4)CC3)c(C#N)c2)cnn1-c1ccc(Cl)cc1
[1]
  Potency: inactive
[2]
  Potency: inactive
[3]
  Potency: inactive

## Cc1cc(OCCCS(C)(=O)=O)cc(C)c1-c1cccc(COc2ccc3c(c2)OCC3CC(=O)O)c1 (stereo unspecified)
[1]
  Potency: inactive
[2]
  Potency: inactive
[3]
  Potency: inactive

## Cc1cc(OCCCS(C)(=O)=O)cc(C)c1-c1cccc(COc2ccc(C3=CC(=O)NS3=O)cc2)c1 (stereo unspecified)
[1]
  Potency: inactive
[2]
  Potency: inactive
[3]
  Potency: inactive

## COc1ccc(N(C(=O)Nc2c(C)cccc2C)c2cc(Nc3ccc(N4CCN(C)CC4)cc3)ncn2)c(OC)c1
[1]
  Potency: 25.1 µM (active)
[2]
  Potency: 12.6 µM (active)
[3]
  Potency: inactive

## COc1ccc(Cl)c(Nc2ncnc3cc(OCC4CCN(C)CC4)c(OC)cc23)c1
[1]
  Potency: 3.55 µM (active)
[2]
  Potency: 3.16 µM (active)
[3]
  Potency: inactive

## CC(=O)C1(C)CCC2C3C=C(C)C4=CC(=O)CCC4(C)C3CCC21C (stereo unspecified)
[1]
  Potency: inactive
[2]
  Potency: inactive
[3]
  Potency: inactive

## O=C(Nc1ccc(-c2ccc(Cl)c(Cl)c2)cc1)C1=C(O)c2ccccc2S(=O)(=O)N1
[1]
  Potency: inactive
[2]
  Potency: inactive
[3]
  Potency: inactive

## C/C=C\NC(=O)C1NC(=O)C(CC(N)=O)NC(=O)C(NC(=O)C(=O)C(C)CC)Cc2ccc(O)c(c2)-c2cccc3c2NC(=O)C3(O)C1O (stereo unspecified)
[1]
  Potency: inactive
[2]
  Potency: 4.47 µM (active)
[3]
  Potency: inactive

## CNc1nc(Nc2ccc(C(=O)N3CCOCC3)cc2OC)nc2[nH]cc(Cl)c12
[1]
  Potency: inactive
[2]
  Potency: inactive
[3]
  Potency: inactive

## COc1ccc(C[C@H]2COC(=O)[C@@H]2Cc2ccc(O[C@@H]3O[C@H](CO)[C@@H](O)[C@H](O)[C@H]3O)c(OC)c2)cc1OC
[1]
  Potency: 4.47 µM (active)
[2]
  Potency: inactive
[3]
  Potency: inactive

## Cc1noc(C)c1-c1cc(O)cc(C(O)c2ccccc2)c1 (stereo unspecified)
[1]
  Potency: 15.8 µM (active)
[2]
  Potency: inactive
[3]
  Potency: inactive

## CCCOc1ccc(S(=O)(=O)N2CCN(CCO)CC2)cc1-c1nc2c(CCC)cn(CC)c2c(=O)[nH]1
[1]
  Potency: inactive
[2]
  Potency: inactive
[3]
  Potency: inactive

## O=C(O)CCc1nccc2c1[nH]c1ccccc12
[1]
  Potency: inactive
[2]
  Potency: inactive
[3]
  Potency: inactive

## C/C=C(/C)C(=O)O[C@@H]1C[C@@H](OC(=O)CC(C)C)C2(C)C3C(=O)C=C(C)C2C3C1(C)C (stereo partly specified)
[1]
  Potency: inactive
[2]
  Potency: inactive
[3]
  Potency: inactive

## C=C1CCC2[C@](C)(CCC[C@@]2(C)C=O)[C@H]1CC/C(C)=C/CO (stereo partly specified)
[1]
  Potency: inactive
[2]
  Potency: inactive
[3]
  Potency: inactive

## C[C@H]1CC[C@@]2(OC1)O[C@H]1CC3[C@@H]4CC[C@@H]5C[C@@H](O[C@@H]6O[C@H](CO)[C@@H](O[C@@H]7O[C@@H](C)[C@H](O)[C@@H](O)[C@H]7O)[C@H](O)[C@H]6O[C@@H]6O[C@H](CO)[C@@H](O)[C@H](O)[C@H]6O)CC[C@]5(C)C4CC[C@]3(C)[C@H]1[C@@H]2C (stereo partly specified)
[1]
  activity change, negative = cytotoxicity: -15.8% [at 11.6 µM]
[2]
  activity change, negative = cytotoxicity: -2.16% [at 11.6 µM]
[3]
  activity change, negative = cytotoxicity: -1.68% [at 11.6 µM]

## COc1ccc(S(=O)(=O)n2cnc3cc(C)c(C)cc32)cc1
[1]
  Potency: inactive
[2]
  Potency: inactive
[3]
  Potency: inactive

## O=C(Nc1ccc(N(Cc2ccsc2)C(=O)Cn2nnc3ccccc32)cc1)C1CC1
[1]
  Potency: inactive
[2]
  Potency: inactive
[3]
  Potency: inactive

## O=C(NCCCN1CCOCC1)c1cnn2c(-c3ccccc3)cc(-c3ccccc3)nc12
[1]
  Potency: inactive
[2]
  Potency: inactive
[3]
  Potency: inactive

## Nc1ncnc2c1c(-c1ccc(Cl)cc1)nn2-c1cccc(-c2cnnn2Cc2cccc(-c3ccccc3)c2)c1
[1]
  Potency: inactive
[2]
  Potency: inactive
[3]
  Potency: inactive

## CCC(C)C(=O)OC12C(OC(C)=O)C(C)C3(O)C(C=C(CO)CC4(O)C(=O)C(C)=CC43)C1C2(C)C (stereo unspecified)
[1]
  Potency: inactive
[2]
  Potency: inactive
[3]
  Potency: inactive

## C=CC(=O)N1CC(N2CCN(C(=O)CNc3cc(C4CC4)c(Cl)cc3O)CC2)C1
[1]
  Potency: inactive
[2]
  Potency: inactive
[3]
  Potency: inactive
